Assay outcomes as filed in PubChem.
HT1080 IDH1KD tx = qHTS for induction of synthetic lethality in tumor cells producing 2HG: qHTS for the HT-1080-IDH1KD cell line. Potency, µM (series often up to 46.1 µM), inactives show at the top dose activity, negative = toxicity, actives largely listed as cytotoxic. 360,000 tested, 2% active. HT-1080 IDH1 knockdown viability, ATP luminescence, 48 h;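 also: 0% = DMSO wells and -100% = cell-free medium wells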
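Luminescent ATP read-out (CellTiter-Glo, 10 min at room temperature) after 48 h compound exposure at 37 °C gave viability of IDH1-knockdown HT-1080 cells. Activity was normalised to DMSO and cell-free wells, then fitted as concentration-response curves.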
HT1080-NT tox = qHTS for induction of synthetic lethality in tumor cells producing 2HG: qHTS for the HT-1080-NT fibrosarcoma cell line. HT-1080-NT fibrosarcoma viability, CellTiter-Glo ATP luminescence, 48 h. Potency, µM (titrated, usually from 46.1 µM), without a hit: at the highest dose activity, negative = less viability, most hits filed as cytotoxic. 360,000 tested, 1.6% active. AID 686970, 2013;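 also: NT is the 2HG producing partner of a matched IDH1 knockdown line; 0% = DMSO-treated cells and -100% = media-only wells without cells; nearly all actives have a fitted effect of over 55% in size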
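750 cells/well, RPMI + 5% FBS; 2 h settle, compound pin-transfer, 48 h at 37 degrees C. CellTiter-Glo 10 min RT, luminescence. Normalized to DMSO and media-only wells.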
DT40 TDP1 no CPT = qHTS for Inhibitors of human tyrosyl-DNA phosphodiesterase 1 (TDP1): qHTS in cells in absence of CPT. DT40 Tdp1-/- hTDP1 cells, no CPT, ATP luminescence, 48 h. 420,000 tested, 15% active. AID 686978, 2013. Potency, µM (highest dose often 46.2 µM), for inactives: at the highest dose activity change, negative = growth inhibition, usual class: inhibitors; also: nearly all actives have a fitted effect of over 55% in size
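No-CPT arm: Tdp1-/-;hTDP1 DT40 cells (400/well) plus compounds, incubated ≥48 hr at 37 °C. Readout CellTiter-Glo luminescence.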
KB-3-1 cytotox = qHTS assay for MDR1-selective chemotherapeutics: Primary screen using the parental adenocarcinoma cell KB-3-1 | AID 1347075, 2019 | 400,000 tested, 1.4% active | KB-3-1 viability, CellTiter-Glo ATP luminescence, 72 h | Potency, µM (doses to about 46.1 µM), actives largely listed as cytotoxic; also: nearly all actives have a fitted effect of over 60% in size
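KB-3-1 cells, DMEM (no phenol red) + 10% FBS; compound by pin transfer, 72 h, 37 °C. Readout: CellTiter-Glo luminescence after 10 min. Data normalized, curve-fitted.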
KB-V1 MDR tox = qHTS assay for MDR1-selective chemotherapeutics: Primary screen using the drug-selected MDR subline cells KB-V1; 400,000 tested, 3.4% active; Potency, µM (highest dose often 46.1 µM), most hits filed as cytotoxic; AID 1347076, 2019; KB-V1 MDR cells viability, CellTiter-Glo, 72 h; also: nearly all actives have a fitted effect of over 60% in size
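qHTS viability screen in drug-selected KB-V1 MDR cells: 72 h compound treatment at 37 degrees C, ATP luminescence end point.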
TDP1 cell CPT = qHTS for Inhibitors of human tyrosyl-DNA phosphodiesterase 1 (TDP1): qHTS in cells in presence of CPT | chicken DT40 Tdp1-/-;hTDP1 cells + 20 nM CPT, ATP luminescence, 48 h | Potency, µM (titrated, usually from 46.2 µM), inactives show at the highest dose activity change, negative = growth inhibition, usual class: inhibitors | 420,000 tested, 12% active; also: nearly all actives have a fitted effect of over 55% in size
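Chicken DT40 Tdp1-/- cells complemented with human TDP1, 400 cells/well, exposed to compounds plus 20 nM camptothecin for at least 48 h at 37 C; viability read as ATP content by CellTiter-Glo luminescence.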
Numbers without * were called inactive; i = inactive; ? = inconclusive; . = not tested or not shown. This is a sample that favours compounds with a hit; in the whole collection about 19% have one here. Calls follow the shape of the dose curve; as a rule, active = well fitted curve in the direction sought with a large enough effect; inconclusive = small, poorly fitted or top-dose-only effect, or another doubt; inactive = no such curve, though single readings can be large; an effect the other way counts as inactive or inconclusive. Unless noted, % is scaled to controls: 0 for no effect and ±100 for the full control effect; potency is read from the fitted curve at half-maximal effect.

SMILES	HT1080 IDH1KD tx	HT1080-NT tox	DT40 TDP1 no CPT	KB-3-1 cytotox	KB-V1 MDR tox	TDP1 cell CPT
CC(C)n1c(NCc2cccs2)nc2ccccc21	22.8%	10.7%	-4.8%	i	i	-17.9%
COc1cc2c(cc1OC)C1=NC(=O)CN1C(SCc1ccccc1C)=N2	-0.2%	4.4%	10.3µM*	i	?	10.3µM*
CCN1CCN(CCCNC(=O)Cn2nc(C)n3c(cc4cc(C)ccc43)c2=O)CC1	.	.	-23.3%	.	.	-12.2%
COc1ccccc1Nc1ccc2nonc2c1[N+](=O)[O-]	-2.2%	-4.4%	9.9%	i	i	-0.2%
S=c1[nH]nc(C2CCCCC2)o1	11.5%	2.4%	11.0%	i	i	0.1%
CCOC(=O)CS(=O)(=O)c1nc(-c2ccccc2)cc(C(F)(F)F)n1	6.51µM*	9.2µM*	1.64µM*	13µM*	?	0.651µM*
Cc1nn(Cc2c(F)c(F)c(F)c(F)c2F)c(C)c1NC(=O)c1ccc(COc2ccccc2Cl)cc1	15.6%	20.7%	1.46µM*	i	?	?
CCc1nnc(NC(=O)CSc2nnc(-c3ccccc3O)n2-c2ccc(C)cc2)s1	13µM*	13µM*	?	?	?	?
Cc1ccc(O)c(-c2cc(C(F)(F)C(F)F)nc(-c3ccccc3)n2)c1	1.8%	-0.1%	?	i	i	-11.4%
N[C@H](C(=O)O)[C@H](OCc1ccccc1)C(=O)O	.	.	-5.8%	.	.	0.5%
CCCCCCN1C[C@H](n2cc(COC(=O)c3ccccc3)nn2)[C@@H](O)C[C@@H]1c1ccccc1	5.1%	1.7%	23.1µM*	i	i	?
CCc1nc2ccccc2c(C(=O)NCc2ccccc2)c1C	14.1%	1.5%	-1.3%	i	i	-7.7%
COc1ccc(S(=O)(=O)n2nc(-c3cc(OC)c(OC)c(OC)c3)cc2N)cc1OC	-3.5%	-24.5%	?	i	i	-1.0%
CC1CC(C(F)F)n2nc(C(=O)Nc3sc4c(c3C#N)CCC(C(C)(C)C)C4)nc2N1 (stereo not given)	4.8%	4.4%	?	16.4µM*	?	?
CC(=O)Nc1ccc(NC(=O)c2ccnn2C)cc1	-1.4%	-1.6%	-35.8%	i	i	-11.7%
O=C(CN(Cc1ccccc1Cl)C(=O)c1csnn1)NCc1ccccc1	11.8%	16.5%	-24.5%	?	i	-15.5%
O=C(COc1cccc(Br)c1)Nc1ccc(Cl)c(S(=O)(=O)N2CCOCC2)c1	-10.1%	16.4µM*	16.4µM*	i	?	20.6µM*
CCOC(=O)C1=C(C)NC(=O)NC1C (stereo not given)	?	7.6%	-9.6%	i	i	-17.5%
CCOC(=O)C1(C)CCCN(C(=O)c2ccccc2OC(F)(F)F)C1 (stereo not given)	14.3%	28.6%	-25.1%	i	i	-25.6%
C=CCn1c(CCNC(=O)c2cccs2)nnc1SCC(=O)c1ccc(Br)cc1	?	-20.0%	?	i	20.6µM*	?
COC(=O)[C@@]1(Cc2ccc(F)cc2)[C@H]2c3cc(C(=O)N(C)C)n(Cc4ccc(OC)c(OC)c4)c3C[C@H]2CN1C(=O)c1ccccc1	-10.6%	-11.0%	?	i	i	?
O=C(CCS(=O)(=O)c1cc(Br)cc2c1N(C(=O)C1CC1)CC2)Nc1ccc(F)cc1	.	.	-4.2%	i	i	-3.5%
Cc1ccc(C(=O)N2CCN(c3ccc([N+](=O)[O-])cc3-n3cccc3)CC2)cc1	-20.8%	-20.2%	18.4µM*	?	i	?
CC(C)S(=O)(=O)c1csc(C(=O)NN)c1Cl	-2.8%	4.2%	-7.6%	i	i	1.9%
CC(C)Cn1c(-c2cccs2)nc2ccccc21	-3.9%	-4.4%	?	?	i	16.4µM*
SMILES	HT1080 IDH1KD tx	HT1080-NT tox	DT40 TDP1 no CPT	KB-3-1 cytotox	KB-V1 MDR tox	TDP1 cell CPT
CCOC(=O)Cc1ccc(Nc2nc(NC)nc3ccsc23)cc1	?	?	18.4µM*	i	?	20.6µM*
COc1ccc(Cn2c(C(=O)O)c(CNCC(C)c3ccccc3)c3ccc(OC)cc32)cc1 (stereo not given)	.	.	23.1µM*	?	i	?
COc1ccc(CNc2nc(NCc3ccc(OC)cc3)c3[nH]cnc3n2)cc1	?	?	29.1µM*	?	i	?
ClC(Cl)(Cl)C1=NCc2nnn(Cc3ccccc3)c2N1	15.1%	0.8%	-1.5%	i	i	-4.8%
C=CCNC(=O)c1ccc2nc(-c3ccccc3)c(-c3ccccc3)nc2c1	-6.5%	-4.1%	?	i	i	?
Cc1ccc(S(=O)(=O)NC(=O)NCC2CCN(S(=O)(=O)c3ccccc3)CC2)cc1	14.0%	1.1%	-4.4%	i	i	0.3%
CC(=O)c1cc(-c2ccc(F)cc2)n(CCC(=O)NC2CCCCC2)c1C	.	.	?	i	i	?
O=C1/C(=C\c2cccs2)SC(=S)N1C1CCS(=O)(=O)C1 (stereo not given)	4.6%	3.9%	?	i	i	?
Cn1nccc1C(=O)N(CCN1CCCCC1)CC1CCCN(C2CCCC2)C1 (stereo not given)	-8.5%	1.3%	-4.9%	i	i	2.5%
CCc1cccc(CC)c1NC(=O)Cn1c(-c2ccccc2Cl)nc2ccccc21	7.0%	0.5%	-4.9%	i	?	0.9%
CC(C)C(=O)N1CCN(c2ccc(NC(=O)COc3ccccc3[N+](=O)[O-])cc2)CC1	?	?	18.4µM*	?	18.4µM*	14.6µM*
Nc1nc2ccccc2n1C(=O)CCc1ccccc1	-19.5%	?	18.4µM*	18.4µM*	i	?
CCCCn1c(=N)n(CC(O)COc2ccccc2)c2ccccc21 (stereo not given)	?	?	11.6µM*	?	20.6µM*	11.6µM*
CC1=Nc2cc(C(=O)NCCN3CCOCC3)ccc2Sc2c(C)ccc(C)c21	?	?	13µM*	14.6µM*	18.4µM*	16.4µM*
CCOC1=C2CN(S(=O)(=O)c3ccc(C)cc3)C(c3cccc(Cl)c3)CC2N(S(=O)(=O)c2ccc(C)cc2)C(c2ccncc2)C1 (stereo not given)	-5.2%	0.9%	16.4µM*	?	?	14.6µM*
O=C(CCCc1nc2ccccc2s1)N1CCN(S(=O)(=O)c2cccs2)CC1	-2.8%	-0.1%	-28.3%	i	23.1µM*	?
